From PubChem
Hits are enriched below; roughly 9.5% of the tested compounds scored in any of these assays.
Pf growth 96h – Primary qHTS for delayed death inhibitors of the malarial parasite plastid, 96 hour incubation | P. falciparum luciferase reporter growth, 96 h | Potency, µM (series often up to 28.7 µM), inactives show top-dose activity change, negative = inhibition, actives largely listed as inhibitors | actives 6.9% (n = 320,000) | AID 504834, 2011; active = well fitted inhibition curve with a large enough effect; inconclusive = small, poorly fitted or top-dose-only effect, or another doubt; inactive = no such curve, though single readings can be large or run the other way; note: % is set by controls: 0 for no effect and ±100 for the full control effect
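P. falciparum expressing integrated firefly luciferase grown in erythrocytes (2% hematocrit, 0.05% parasitemia final) with compounds for 96 hours at 37 C, 5% CO2. Growth inhibition read as loss of luminescence after adding luciferase detection reagent.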
SARS PLP yeast – qHTS of Yeast-based Assay for SARS-CoV PLP | S. cerevisiae expressing SARS-CoV PLpro, growth rescue | Potency, µM (doses to about 32.9 µM), for the others: top-dose activity, positive = growth rescue, hits mostly activators | actives 0.19% (n = 330,000) | AID 485353, 2010; note: 0% is about no effect; nearly all actives have a fitted effect of over 55% in size
NS1 inh – qHTS Assay for Inhibitors of Influenza NS1 Protein Function. actives 0.4% (n = 270,000). Potency, µM (series often up to 46.1 µM), for inactives: at the top dose activity, positive = more growth; note: actives are rising curves; nearly all actives have a fitted effect of over 50% in size
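OD600 was taken as the measure of yeast growth restored by compound in an NS1-expressing S. cerevisiae strain. Cells had been washed out of glucose medium and diluted 1:100 into galactose -URA medium, pH 6.0.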
Pf growth 48h – Primary qHTS for delayed death inhibitors of the malarial parasite plastid, 48 hour incubation; actives 5.9% (n = 310,000); AID 504832, 2011; Potency, µM (titrated, usually from 28.7 µM), for the others: at the top dose activity change, negative = inhibition, usual class: inhibitors; P. falciparum luciferase growth in erythrocytes, 48 h; active = well fitted inhibition curve with a large enough effect; inconclusive = small, poorly fitted or top-dose-only effect, or another doubt; inactive = no such curve, though single readings can be large or run the other way; note: % is set by controls: 0 for no effect and ±100 for the full control effect
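In quantitative HTS format, infected erythrocytes bearing luciferase-reporter parasites were treated for a single generation at 37 C. Luminescence after adding detection reagent served as the growth measure.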
RE007 growth inh – qHTS Assay for Inhibitors of the HIV-1 protein Vpr. Potency, µM (doses to about 92.2 µM), inactives show at the top dose activity change, negative = less growth, hits mostly inhibitors. S. pombe RE007 Vpr strain, BacTiter-Glo ATP luminescence, 24 h. actives 0.21% (n = 360,000); active = well fitted falling curve with a large enough effect; inconclusive = small, poorly fitted or top-dose-only effect; inactive = no such curve, though single readings can be large or run the other way; note: % is set by controls: 0 for no effect and ±100 for the full control effect; nearly all actives have a fitted effect of over 50% in size
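Fission yeast RE007 carrying one integrated HIV-1 vpr copy, seeded at OD 0.01 in PMG+AL medium with 23 nL pinned compound. Grown 24 h at 30 degrees; viability read by BacTiter-Glo luminescence after 5 min.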
Active calls of the source: *; ? = inconclusive; / = not tested or not shown; [ ] = another dose, or the depositor's remark. Unless noted, calls come from the whole dose curve. Potency is the fitted concentration of half-maximal effect.

SMILES	Pf growth 96h	SARS PLP yeast	NS1 inh	Pf growth 48h	RE007 growth inh
O=C1c2ccccc2C(=O)C1c1ccc(O)cc1	?	1.1%	/	29.7%	-26.3%
Cc1cccc(NC(=O)NCCc2c[nH]c3ccccc23)c1	37.2%	0.3%	-0.9%	-0.6%	8.3%
CCOc1ccc(/C=N/N2C(=O)C(CC(=O)Nc3ccc(F)cc3F)SC2=NC)cc1OC (stereo unspecified)	11.7µM*	15.3%	7.0%	11.7µM*	15.6%
O=C(NC1CCCC1)C(c1cccs1)N(Cc1ccco1)C(=O)Cn1nnc(-c2cccs2)n1 (stereo unspecified)	8.3%	0.9%	-26.8%	?	9.0%
O=S(=O)(Nc1cc2nc3ccccc3nc2n1Cc1ccccc1)c1ccc(Cl)cc1	0.828µM*	-6.9%	-4.4%	1.31µM*	3.9%
CC(C)c1c(C(=O)N/N=C/c2cccc3ccccc23)nnn1-c1nonc1N	?	-0.5%	-20.9%	-23.2%	4.3%
Cc1ccccc1CC(=O)N1CCOCC1	42.3%	-1.1%	0.3%	8.7%	-6.7%
COc1cc(/C=C2/SC(=S)N(CCC(=O)Nc3cccnc3)C2=O)cc(OC)c1OC	/	/	/	/	0.5%
CCOC(=O)C1=C(N)OC2=C(C(=O)CC(C)(C)C2)C1c1ccc(CC)s1 (stereo unspecified)	4.15µM*	6.4%	/	23.7%	2.6%
Cc1ccc(NC(=O)CSc2nc3ccccc3c(=O)n2CCCN2CCCCC2)cc1C	-19.9%	-3.8%	2.8%	11.7µM*	-4.8%
CCOC(=O)N1CCC(NC(=O)c2cc(C(=O)Nc3ccc(S(=O)(=O)N4CCOCC4)cc3)ccc2CO)CC1	40.5%	-0.1%	/	4.8%	-20.4%
CCCCN(C(=O)CSc1cc(C)c2ccccc2n1)c1c(N)n(Cc2ccccc2)c(=O)[nH]c1=O	?	-3.5%	7.9%	-11.2%	8.4%
CN1C(=O)C(=Cc2ccc(N3CCOCC3)o2)C(=O)N(C)C1=S	?	-0.2%	5.2%	-11.3%	-10.0%
CCOC(=O)NNc1ccc2nonc2c1[N+](=O)[O-]	?	-6.8%	-34.9%	?	25.1µM*
C[C@H](CO)N1C[C@H](C)[C@@H](CN(C)Cc2ccc(C(=O)Nc3ccccc3N)cc2)Oc2c(NC(=O)C3CCCCC3)cccc2C1=O	/	16.3%	/	/	-7.4%
O=C(O)c1cccc(S(=O)(=O)Nc2ccc3c(c2)CCC3)c1	4.15µM*	5.2%	26.0%	39.1%	-0.9%
CN(C1CCCCC1)S(=O)(=O)c1ccc(C(=O)O)cc1	11.7µM*	5.3%	-8.0%	/	1.8%
O=C(N/N=C/c1ccc([N+](=O)[O-])s1)c1ccccc1Br	1.65µM*	-30.6%	-51.0%	?	-0.5%
CC(C)c1nc(SCC(=O)Nc2nccs2)c2ccccc2n1	?	0.8%	8.6%	-7.2%	-3.9%
CC12CCC(C1)C(C)(C)C2=O (stereo unspecified)	-7.6%	/	/	4.6%	/
CC(NC(=O)c1ccco1)c1nc(-c2ccc(C(C)(C)C)cc2)no1 (stereo unspecified)	?	-5.0%	-7.1%	-3.5%	-8.4%
Cc1cc(/C=N/n2cnnc2)c(C)n1-c1ccc(Cl)cc1	43.2%	-10.5%	-5.9%	-2.9%	37.1%
CC1(C)CC(=O)C2=C(C1)O[C@@]1(CCCCN3C(=O)c4ccccc4C3=O)Cc3ccccc3C2O1	1.69µM*	1.3%[6.58 µM]	-8.2%	1.69µM*	/
Cc1ccccc1NC(=O)NCCCN1CCN(c2ccccc2)CC1	2.33µM*	-9.6%	1.0%	/	0.6%
COc1ccc(CCNCC(O)COc2cccc(Br)c2)cc1OC (stereo unspecified)	9.28µM*	-0.8%	-7.6%	?	-14.5%
SMILES	Pf growth 96h	SARS PLP yeast	NS1 inh	Pf growth 48h	RE007 growth inh
CCN(CC)c1ccc(C(=O)OCc2cc(=O)oc3cc(O)ccc23)cc1	4.65µM*	-9.7%	11.1%	?	9.7%
CSc1ccc(CNC2CN3CCC2CC3)cc1 (stereo unspecified)	1.65µM*	2.2%	?	3.0%	-9.7%
CC(=O)c1ccc(NC(=O)c2ccccc2-c2ccccc2C(=O)O)cc1	4.65µM*	5.8%	19.3%	0.0%	3.1%
O=C(CN1C(=O)NC(c2ccccc2)(c2ccccc2)C1=O)N1CCN(c2ccc(F)cc2)CC1	?	-3.2%	/	11.7µM*	-15.6%
CCCCN(C)C(=O)c1nc2ccccn2c1CN1CCC[C@H]1CO	?	0.7%	-10.2%	38.2%	-17.9%
CC1=CC(C)(C)Nc2ccc(OC(=O)C(Cc3ccccc3)N3C(=O)c4ccccc4C3=O)cc21 (stereo unspecified)	2.8%	1.3%	?	?	12.5%
COc1ccccc1CNC(=O)C(=O)NCC1CCCN1S(=O)(=O)c1cccs1 (stereo unspecified)	0.0%	1.4%	/	11.7µM*	4.6%
